Data on 23 molecules can be found in PubChem BioAssay.

Values without a mark were called inactive. For some assays here: Entries with a potency or affinity are not part of this list. Active and inactive are the calls of the source. Unless noted, no rule for the calls is given here.

The nature of test [1]: antimalarial activity against Dd2 strain (AID 2302;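 active = growth inhibition above 50% at the single 2 µM test dose, taken to imply half-maximal potency below 2 µM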;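 also: 0% = DMSO untreated growth and 100% = chloroquine plus artemisinin killed control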). The conditions noted are these: P. falciparum Dd2 in RBCs, LDH growth readout, 72 h; at 2 µM; hits give high values.
The target of test [2] is L-lactate dehydrogenase (Plasmodium falciparum (isolate CDC / Honduras)) (UniProt Q27743). As to the kind of experiment: PfLDH activity inhibition – cell lysate, 3D7 strain, counter-screen for P. falciparum growth inhibition project (AID 2304).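 Also: 0% = vehicle and 100% = reference inhibitor.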 The settings on record: P. falciparum 3D7 crude extract, LDH APAD/NBT absorbance; at 2 µM; hits give high values.
Test [3] in a line: inhibition of 3D7 malaria parasite growth – strain 3D7 (AID 2306).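 Also: 0% = DMSO wells and 100% = chloroquine plus artemisinin control wells.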 The settings on record: P. falciparum 3D7 erythrocytic growth, LDH absorbance, 72 h; at 2 µM; hits give high values.
Test [4] addresses Calcium-dependent protein kinase 1 (Plasmodium falciparum (isolate 3D7)) (UniProt P62344). In words: PfCDPK1 kinase inhibitors, biochemical, TCAMS library (AID 1159585; cut-off not given, nearly all actives have IC50 up to about 0.98 µM;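 also: inhibitors leave more ATP so luminescence rises with inhibition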). The settings on record: recombinant PfCDPK1, Kinase-Glo ATP depletion luminescence.
Test [5] concerns the target Plasmodium falciparum protein kinase 6 (PK6, PF3D7_1337100) (UniProt Q8IDW1). In words: PfPK6 kinase inhibitors, biochemical, TCAMS library (AID 1159586). The settings on record: recombinant PfPK6, Kinase-Glo ATP depletion luminescence.
Test [6] deals with Protein kinase 7 (PK7), Plasmodium falciparum 3D7 (PF3D7_0213400) (UniProt Q7YTF7). As to the kind of experiment: inhibition of Plasmodium PK7 catalytic activity – biochemical, TCAMS antimalarial set, Kinase-Glo luminescence (AID 1159587). The conditions noted are these: recombinant PfPK7, Kinase-Glo ATP depletion luminescence.
Test [7] has as its target Calcium-dependent protein kinase 4 (Plasmodium falciparum (isolate 3D7)) (UniProt Q8IBS5). As to the kind of experiment: PfCDPK4 kinase inhibitors, biochemical, TCAMS library (AID 1159588; cut-off not given, nearly all actives have IC50 up to about 0.91 µM). The conditions noted are these: recombinant PfCDPK4, Kinase-Glo ATP depletion luminescence.

Chain of L-lactate dehydrogenase (Plasmodium falciparum (isolate CDC / Honduras)) (Q27743 whole entry, looked up): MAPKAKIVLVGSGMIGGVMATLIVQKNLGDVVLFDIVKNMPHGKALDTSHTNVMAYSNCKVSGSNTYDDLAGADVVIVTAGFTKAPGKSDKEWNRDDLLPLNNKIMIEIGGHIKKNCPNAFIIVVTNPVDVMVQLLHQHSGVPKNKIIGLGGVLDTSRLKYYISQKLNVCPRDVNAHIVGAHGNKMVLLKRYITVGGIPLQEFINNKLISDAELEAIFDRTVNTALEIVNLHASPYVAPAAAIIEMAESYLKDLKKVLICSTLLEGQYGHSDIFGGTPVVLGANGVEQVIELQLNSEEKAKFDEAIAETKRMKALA
Chain of Calcium-dependent protein kinase 4 (Plasmodium falciparum (isolate 3D7)) (Q8IBS5 whole entry, looked up): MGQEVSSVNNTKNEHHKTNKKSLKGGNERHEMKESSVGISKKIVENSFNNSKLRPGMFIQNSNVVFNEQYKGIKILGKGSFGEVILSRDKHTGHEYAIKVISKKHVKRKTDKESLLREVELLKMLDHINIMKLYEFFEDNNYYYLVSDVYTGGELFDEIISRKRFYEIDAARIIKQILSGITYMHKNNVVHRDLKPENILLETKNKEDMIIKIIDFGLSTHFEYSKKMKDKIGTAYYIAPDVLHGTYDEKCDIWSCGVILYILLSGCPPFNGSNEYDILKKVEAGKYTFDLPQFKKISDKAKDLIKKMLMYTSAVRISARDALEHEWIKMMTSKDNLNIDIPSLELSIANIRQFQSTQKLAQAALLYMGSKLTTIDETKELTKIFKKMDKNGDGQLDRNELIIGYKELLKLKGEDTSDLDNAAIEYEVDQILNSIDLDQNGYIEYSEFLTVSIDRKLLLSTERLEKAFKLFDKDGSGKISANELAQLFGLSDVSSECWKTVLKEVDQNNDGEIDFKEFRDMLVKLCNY
Chain of Calcium-dependent protein kinase 1 (Plasmodium falciparum (isolate 3D7)) (P62344 whole entry, looked up): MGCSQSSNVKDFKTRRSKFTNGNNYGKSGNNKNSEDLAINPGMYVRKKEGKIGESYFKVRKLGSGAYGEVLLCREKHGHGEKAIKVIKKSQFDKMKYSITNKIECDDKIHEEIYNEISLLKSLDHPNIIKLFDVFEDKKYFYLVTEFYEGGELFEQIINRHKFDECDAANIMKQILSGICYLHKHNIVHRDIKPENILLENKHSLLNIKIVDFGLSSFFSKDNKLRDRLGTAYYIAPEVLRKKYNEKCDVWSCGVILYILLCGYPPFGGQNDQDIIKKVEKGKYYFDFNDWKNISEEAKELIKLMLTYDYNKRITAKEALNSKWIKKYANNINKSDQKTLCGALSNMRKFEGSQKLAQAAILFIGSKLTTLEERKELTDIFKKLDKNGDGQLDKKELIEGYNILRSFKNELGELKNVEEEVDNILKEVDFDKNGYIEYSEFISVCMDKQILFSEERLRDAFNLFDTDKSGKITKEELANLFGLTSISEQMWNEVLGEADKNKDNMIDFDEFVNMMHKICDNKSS
Chain of Protein kinase 7 (PK7), Plasmodium falciparum 3D7 (PF3D7_0213400) (Q7YTF7 1-343): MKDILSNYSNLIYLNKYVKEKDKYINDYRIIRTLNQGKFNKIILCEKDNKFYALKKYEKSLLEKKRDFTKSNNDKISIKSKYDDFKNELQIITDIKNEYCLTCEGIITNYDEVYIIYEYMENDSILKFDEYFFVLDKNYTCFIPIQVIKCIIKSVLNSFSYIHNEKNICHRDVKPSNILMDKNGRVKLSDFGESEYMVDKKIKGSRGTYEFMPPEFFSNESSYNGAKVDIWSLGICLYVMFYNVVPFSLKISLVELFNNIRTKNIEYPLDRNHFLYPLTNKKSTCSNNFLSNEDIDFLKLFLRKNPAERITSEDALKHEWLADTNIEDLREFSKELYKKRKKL
Chain of Plasmodium falciparum protein kinase 6 (PK6, PF3D7_1337100) (Q8IDW1 1-305): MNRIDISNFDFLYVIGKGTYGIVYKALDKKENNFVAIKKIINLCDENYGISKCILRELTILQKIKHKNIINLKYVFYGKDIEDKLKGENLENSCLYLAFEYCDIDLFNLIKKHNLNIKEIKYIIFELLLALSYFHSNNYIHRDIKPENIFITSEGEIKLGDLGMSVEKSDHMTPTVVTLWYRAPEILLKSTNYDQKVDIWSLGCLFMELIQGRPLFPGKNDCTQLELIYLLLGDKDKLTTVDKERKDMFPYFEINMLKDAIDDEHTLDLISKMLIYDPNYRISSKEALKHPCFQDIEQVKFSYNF

As to `CCc1nc(N)nc(N)c1-c1ccc2c(c1)CCCC2`, the growth inhibition is -5% in test [1] and 95% (active) in test [3]. In addition, the inhibition in test [2] is -5%. In addition, the outcome in test [4], in test [5], in test [6] and in test [7] was inactive.

With `CC1CCN(Cc2c(O)ccc3c(CN4CCC(C)CC4)c(O)ccc23)CC1`, the values for the growth inhibition in test [1] and in test [3] were 86% (active) and 102% (active), respectively. For the same molecule, the inhibition in test [2] is -3%. The result in test [4], in test [5], in test [6] and in test [7] was inactive.

Take `COc1ccc2nc3cc(Cl)ccc3c(Nc3ccc(Oc4ccc(Nc5c6ccc(Cl)cc6nc6ccc(OC)cc56)cc4)cc3)c2c1`: the growth inhibition in test [1] is 93% (active); in test [3], 86% (active). Further, the inhibition in test [2] was 7%. The result in test [4], in test [5], in test [6] and in test [7] was inactive.

`COc1cc(Cc2cnc(N)nc2N)cc(OCCCC(=O)O)c1OC`: the values for the growth inhibition in test [1] and in test [3] were -3% and 84% (active), respectively. In addition, the inhibition in test [2] was 3%. In addition, the result in test [4], in test [5], in test [6] and in test [7] was inactive.

In the case of `NC(=NCC1CC1c1ccccc1)c1cccc(C(N)=NCC2CC2c2ccccc2)n1` (stereo unspecified), the results for the growth inhibition in test [1] and in test [3] were -2% and 95% (active), respectively. For the same molecule, the inhibition in test [2] is 0%. Moreover, the result in test [4], in test [5], in test [6] and in test [7] was inactive.

`N=C(N)c1ccc2[nH]c(-c3cc4cc(C(=N)N)ccc4o3)cc2c1`: the growth inhibition in test [1] is 87% (active); in test [3], 94% (active). Moreover, the inhibition in test [2] is 5%. The result in test [4], in test [5], in test [6] and in test [7] was inactive.

In the case of `CCCc1cc(OC)c(CC2c3cc(O)c(Cl)cc3C(c3ccccc3)CN2C)cc1OC` (stereo unspecified), the growth inhibition in test [1] and in test [3] was 100% (active) in each case. Further, the inhibition in test [2] is 4%. The result in test [4], in test [5], in test [6] and in test [7] was inactive.

Regarding `COc1cccc(Cn2ccc3c4c(N)nc(N)nc4ccc32)c1`, the growth inhibition in test [1] was 96% (active); in test [3], 99% (active). Further, in test [2], the inhibition is -2%. For the same molecule, the outcome in test [4], in test [5], in test [6] and in test [7] was inactive.

`CN=C(N)c1ccc(NC(=O)C=Cc2ccc(C(=O)Nc3ccc(C(N)=NC)cc3)cc2)cc1`: the values for the growth inhibition in test [1] and in test [3] were 100% (active) and 97% (active), respectively. In addition, in test [2], the inhibition is 1%. Further, the outcome in test [4], in test [5], in test [6] and in test [7] was inactive.

As to `CCN(CC)CCCC(C)Nc1ccnc2cc(C#N)ccc12` (stereo unspecified), the figures for the growth inhibition in test [1] and in test [3] were 80% (active) and 100% (active), respectively. The inhibition in test [2] is -1%. Besides, the outcome in test [4], in test [5], in test [6] and in test [7] was inactive.

As for `CCCCCCn1ccc2c3c(N)nc(N)nc3ccc21`, the figures for the growth inhibition in test [1] and in test [3] were 91% (active) and 99% (active), respectively. Moreover, in test [2], the inhibition is 0%. Besides, the result in test [4], in test [5], in test [6] and in test [7] was inactive.

Turning to `Nc1nc(N)c2cc(Cc3ccc([N+](=O)[O-])cc3)cnc2n1`, the growth inhibition is -3% in test [1] and 91% (active) in test [3]. Moreover, in test [2], the inhibition was -2%. For the same molecule, the outcome in test [4], in test [5], in test [6] and in test [7] was inactive.

With `Cc1[nH]c(C)c(-c2cccc(Oc3ccc(Cl)cc3)c2)c(=O)c1Br`, the growth inhibition was 97% (active) in test [1] and 96% (active) in test [3]. In test [2], the inhibition was 4%. The outcome in test [4], in test [5], in test [6] and in test [7] was inactive.

As for `CCCc1ccc(Cc2cnc3nc(N)nc(N)c3c2C)cc1`, the growth inhibition is -3% in test [1] and 98% (active) in test [3]. For the same molecule, the inhibition in test [2] is 4%. In addition, the outcome in test [4], in test [5], in test [6] and in test [7] was inactive.

For `CC(C)c1ccc2c(c1)C(=O)c1ccc(C(=O)O)cc1S2(=O)=O`, the growth inhibition in test [1] is 83% (active); in test [3], 93% (active). Also, the inhibition in test [2] was -4%. Further, the result in test [4], in test [5], in test [6] and in test [7] was inactive.

With `Cc1[nH]c(C)c(-c2ccc(Oc3cc(Cl)cc(Cl)c3)cc2)c(=O)c1Cl`, the growth inhibition in test [1] and in test [3] was 96% (active) each time. Also, the inhibition in test [2] was -7%. Further, the result in test [4], in test [5], in test [6] and in test [7] was inactive.

As for `CCCCc1nc2nc(N)nc(N)c2cc1CCC`, the figures for the growth inhibition in test [1] and in test [3] were -3% and 97% (active), respectively. The inhibition in test [2] was -1%. Besides, the result in test [4], in test [5], in test [6] and in test [7] was inactive.

With `Clc1ccc(CNCCCCCCCNCc2ccc(Cl)c(Cl)c2)cc1Cl`, the growth inhibition in test [1] is 49%; in test [3] it was 99% (active). The inhibition in test [2] was -7%. Moreover, the outcome in test [4], in test [5], in test [6] and in test [7] was inactive.

For `Cc1[nH]c(C)c(-c2ccc(Oc3ccc(Cl)c(Cl)c3)cc2)c(=O)c1Cl`, the growth inhibition is 97% (active) in test [1] and 100% (active) in test [3]. In addition, in test [2], the inhibition was -1%. For the same molecule, the outcome in test [4], in test [5], in test [6] and in test [7] was inactive.

For `CC(C)CNc1nc(N)nc2ccc3c(ccn3CC(C)C)c12`, the results for the growth inhibition in test [1] and in test [3] were 51% (active) and 99% (active), respectively. Further, the inhibition in test [2] is -7%. Further, the result in test [4], in test [5], in test [6] and in test [7] was inactive.

Regarding `C=CCOc1ccc(Cc2cnc(N)nc2N)cc1CCC`, the growth inhibition in test [1] is -1%; in test [3], 93% (active). The inhibition in test [2] is -1%. The outcome in test [4], in test [5], in test [6] and in test [7] was inactive.

For `Cc1nc(C)c(-c2ccc(Oc3ccc(OC(F)(F)F)cc3)cc2)c(OC(=O)c2ccccc2)c1Cl`, the growth inhibition in test [1] and in test [3] was 97% (active) each time. For the same molecule, the inhibition in test [2] is 2%. Moreover, the result in test [4], in test [5], in test [6] and in test [7] was inactive.

As for `CC1CCNc2ccc(Cc3cnc(N)nc3N)cc21` (stereo unspecified), the growth inhibition in test [1] is 0%; in test [3], 82% (active). For the same molecule, in test [2], the inhibition is 5%. For the same molecule, the result in test [4], in test [5], in test [6] and in test [7] was inactive.
